Records with an inconclusive call do not appear. A number with no mark means an inactive call. Activity calls are given as the source filed them. The call rests on the fitted dose curve.
On the % scale 0 is the no-effect control and ±100 the full control effect; potency means the concentration at half of the fitted maximal effect.

The nature of the assay: qHTS assay for small molecules that induce genotoxicity in human embryonic kidney cells expressing luciferase-tagged ATAD5 - cell viability (AID 651634). Further: nearly all actives have a fitted effect of over 25% in size. The following applies: HEK293T ATAD5-luc cells viability, CellTiter-Fluor, 15.5 h; series mostly up to 83.3 µM; activity, negative = cytotoxicity: at the top concentration. From the text: National Center for Advancing Translational Sciences [NCATS]
NIH Chemical Genomics Center [NCGC]
U.S. Environmental Protection Agency [EPA]
National Institutes of Environmental Health Sciences [NIEHS]
National Toxicology Program [NTP]
U.S. Food and Drug Administration [FDA]
Enhanced Level of Genome Instability Gene 1 (ELG1; human ATAD5) protein levels increase in response to various types of DNA damage. Using a luciferase reporter-gene tagged with ElG1, a cell-based assay [developed by Kyungjae Myung, NHGRI, NIH] was used to measure the induction of ATAD5 in human embryonic kidney cells (HEK293T). So, increase in luciferase activity can be used to identify the compounds that cause genetic stress. In addition to genotoxicity, these cells were also used to test for cytotoxicity by measuring the protease activity within live cells.
Tox21 Assay Protocol Summary:
For cytotoxicity screening, 2,000 cells in 5 uL/well were dispensed into white, solid-bottom 1536-well plates using a Multidrop Combi (Thermo Scientific) dispenser. Following transfer of 23 nL compound or DMSO vehicle by a pin tool, the plates were incubated 15.5 hr at 37C and 5% CO2. 1 ul CellTiter-Fluor reagent (Promega, Madison, WI) was then added to each plate and following 30 min incubation at 37C, fluorescence intensity was quantified on a ViewLux CCD-based plate reader.
(In general: Quantitative high-throughput screening tests each substance at several concentrations.)
As to `NNC(=O)c1cccnc1`, the “activity, negative = cytotoxicity” value was 15.7% [at 95.3 µM].
`CCCCCCCCCCOC(=O)c1ccccc1C(=O)OCCCCCCCCCC`: the “activity, negative = cytotoxicity” value is 5.75%.
Take `CC(C)(OO)c1ccccc1`: the “activity, negative = cytotoxicity” value is 27.6%.
Turning to `Clc1cc(C(Cl)(Cl)Cl)cnc1Cl`, the “activity, negative = cytotoxicity” value was -27.5%.
On to `CC1CC(CC2CCC(N)C(C)C2)CCC1N` (stereo not given), for which the “activity, negative = cytotoxicity” value was -4.8% [at 95.3 µM].
Turning to `NC(=O)C(Cl)(Cl)Cl`, the “activity, negative = cytotoxicity” value was -7.8% [at 95.3 µM].
For `CCOC(=O)CBr`, the “activity, negative = cytotoxicity” value is 15.4% [at 95.3 µM].
For `CCOc1nc(F)cc2nc(S(=O)(=O)Nc3c(Cl)cccc3Cl)nn12`, the “activity, negative = cytotoxicity” value was -8.88%.
`CC[C@H]1C[C@H]2[C@@H]3CCC4=CC(=O)CC[C@@H]4[C@H]3CC[C@]2(C)[C@H]1O`: the “activity, negative = cytotoxicity” value is -11.8%.
Still for that read-out and setting: to `O=C1NCN(c2ccccc2)C12CCN(CCCOc1ccc(F)cc1)CC2` belongs -15.5%.
Regarding `C=CCN1CC[C@]23c4c5ccc(O)c4O[C@H]2C(=O)CC[C@@]3(O)[C@H]1C5`, the Potency entry was “inactive”.
Turning to `COCCOCCO`, the “activity, negative = cytotoxicity” value is 16.3%.
As for `Brc1ccccc1`, the “activity, negative = cytotoxicity” value is -7.5%.
Same read-out and setting: then `CCOS(C)(=O)=O`, with 7.21% [at 95.3 µM].
Still for that read-out and setting: to `O=C(O)C(F)(F)C(F)(F)C(F)(F)C(F)(F)C(F)(F)C(F)(F)C(F)(F)C(F)(F)C(F)(F)F` belongs -4.04%; to `C=CC(=O)OCCCCO`, -9.01%; to `O=C1c2ccccc2C(=O)C1C(=O)C(c1ccccc1)c1ccccc1`, -11.9%.
As to `OCCCBr`, the “activity, negative = cytotoxicity” value is 20.2%.
The same measure, in the same setting: to `NS(=O)(=O)C(F)(F)C(F)(F)C(F)(F)C(F)(F)C(F)(F)C(F)(F)C(F)(F)C(F)(F)F` belongs -22.8%; to `Cc1ccc(N)cc1C`, 20.3% [at 95.3 µM].
As to `CCCCOC(=O)c1ccccc1C(=O)OCc1ccccc1`, the Potency entry is “inactive”.
With `CCCCNP(N)(N)=S`, the “activity, negative = cytotoxicity” value was 20.4%.
Regarding `ClP(Cl)(Cl)(Cl)Cl`, the “activity, negative = cytotoxicity” value was -10.7% [at 95.3 µM].
The same measure, in the same setting: then `CC(=O)c1cc2c(cc1C)C(C)(C)C(C)CC2(C)C` (stereo not given), with 8.17%; and `Cc1c(F)c(F)c(COC(=O)C2C(/C=C(\Cl)C(F)(F)F)C2(C)C)c(F)c1F` (stereo not given), with 18.3%.
On to `CCOP(=S)(OCC)Oc1nc(Cl)c(Cl)cc1Cl`, for which the Potency entry was “inactive”.
Turning to `ClCCCCBr`, the “activity, negative = cytotoxicity” value is -12.4% [at 95.3 µM].
Still for that read-out and setting: to `Nc1nc(=S)[nH][nH]1` belongs 7.86%.
For the compound `C[C@@H]1CC[C@H]2[C@@H](C)C(=O)O[C@@H]3O[C@@]4(C)CC[C@@H]1[C@]32OO4`, the Potency was 1.06 µM (active).
As for `NC(=O)CI`, the “activity, negative = cytotoxicity” value was 7.86% [at 95.3 µM].
Same read-out and setting: to `COc1cc(CC(C)N)cc2c1OCO2` (stereo not given) belongs 13.3% [at 95.3 µM].
On to `O=S1(=O)OC(c2cc(Br)c(O)c(Br)c2)(c2cc(Br)c(O)c(Br)c2)c2ccccc21`, for which the Potency was 25 µM (active).
In the case of `CC1C(=O)C[C@]2(C(C)C)C[C@H]12` (stereo not given in full), the “activity, negative = cytotoxicity” value is 23.4%.
Regarding `CC(O)(CS(=O)(=O)c1ccc(F)cc1)C(=O)Nc1ccc(C#N)c(C(F)(F)F)c1` (stereo not given), the Potency result is “inactive”.
`O=C(OC1CCCCC1)c1ccccc1C(=O)OC1CCCCC1`: the “activity, negative = cytotoxicity” value is 11.6% [at 95.3 µM].
Same read-out and setting: to `CCCN(CC1CC1)c1c([N+](=O)[O-])cc(C(F)(F)F)cc1[N+](=O)[O-]` belongs 8.04%; to `CCCCN(N=O)C(=N)N[N+](=O)[O-]`, -7.08% [at 95.3 µM]; to `COC(=O)C(C)N(C(=O)Cc1ccccc1)c1c(C)cccc1C` (stereo not given), 18.2%.
Turning to `Clc1cc(Cl)c(Cl)c(Cl)c1`, the “activity, negative = cytotoxicity” value was 11.9%.
Same read-out and setting: to `c1ccoc1` belongs 18.8%.

The record behind these values is PubChem BioAssay (Tox21).
